IL-1B inflam inh: inflammasome signaling inhibition, IL-1 beta readout | THP-1 LPS/ATP IL-1B secretion, AlphaLISA, 16 h; stronger effect = lower value | 360,000 tested, 4.7% active | AID 743279 | activity change, % at 57.5 µM; in the data active = activity change below about -50%; inconclusive = mostly about -30% to -49%
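THP-1 cells pretreated 1 hr with compounds (up to 57.5 uM final), then stimulated with LPS (250 ng/mL final) plus ATP (1.25 mM final); secreted IL-1B measured by AlphaLISA after 16 hr, decreased signal indicating inhibition.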
HT1080 IDH1KD tx: HT-1080 IDH1 knockdown cell toxicity (counter line). Potency, µM (top dose mostly 46.1 µM), actives largely listed as cytotoxic. 360,000 tested, 2% active. HT-1080 IDH1 knockdown viability, ATP luminescence, 48 h
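% activity derives from luminescence (CellTiter-Glo), normalised to DMSO and no-cell wells. HT-1080-IDH1KD cells, 750/well, had 48 h compound exposure at 37 °C.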
ELG1 DNA repair: blocks ELG1-dependent DNA repair in HEK293T cells | AID 504467 | 330,000 tested, 2.3% active | HEK293T ELG1-luciferase reporter, luminescence, 16 h; DNA damage induced by 5-fluorouridine | Potency, µM (top dose mostly 46.1 µM), actives largely listed as inhibitors; also: nearly all actives have a fitted effect of over 55% in size
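HEK293T cells expressing luciferase-tagged ELG1 (2,000/well) received 5-Fluorouridine plus compound or DMSO for 16 hr at 37 °C. Luciferase was read by ONE-Glo luminescence after 30 min at room temperature.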
DT40 TDP1 CPT: DT40-hTDP1 cell growth loss with CPT; 420,000 tested, 12% active; Potency, µM (top dose mostly 46.2 µM), most hits filed as inhibitors; AID 686979; chicken DT40 Tdp1-/-;hTDP1 cells + 20 nM CPT, ATP luminescence, 48 h; also: nearly all actives have a fitted effect of over 55% in size
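Cell growth measured by CellTiter-Glo luminescence after a minimum 48 h, 37 C compound exposure with 20 nM CPT in Tdp1-knockout DT40 cells stably expressing hTDP1, seeded 400/well; qHTS titration format.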
DT40 TDP1 no CPT: qHTS for Inhibitors of human tyrosyl-DNA phosphodiesterase 1 (TDP1): qHTS in cells in absence of CPT; 420,000 tested, 15% active; DT40 Tdp1-/- hTDP1 cells, no CPT, ATP luminescence, 48 h; Potency, µM (titrated, usually from 46.2 µM), hits mostly inhibitors; also: nearly all actives have a fitted effect of over 55% in size
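Chicken DT40 Tdp1-/- cells stably complemented with human TDP1 were seeded at 400 cells/well with DMSO in place of 20 nM camptothecin. After compound pinning, cells grew at least 48 hr at 37 °C; viability read by CellTiter-Glo luminescence.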
HT1080NT lethal: kills 2HG-producing HT-1080-NT fibrosarcoma cells; HT-1080-NT fibrosarcoma viability, CellTiter-Glo ATP luminescence, 48 h; Potency, µM (doses to about 46.1 µM), hits mostly cytotoxic; 360,000 tested, 1.6% active; AID 686970;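 also: NT is the 2HG producing partner of a matched IDH1 knockdown line; nearly all actives have a fitted effect of over 55% in size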
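A 48-hour cytotoxicity screen used HT-1080-NT cells plated 2 hours before compound delivery. ATP-based CellTiter-Glo luminescence measured viability, normalized to DMSO and no-cell controls.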
Numbers stand for hits; - = inactive; ? = inconclusive; . = not tested or not shown. Hits are enriched below; roughly 19% of the tested compounds scored in any of these assays. Unless noted, calls follow the shape of the dose curve; as a rule, active = well fitted curve in the direction sought with a large enough effect; inconclusive = small, poorly fitted or top-dose-only effect, or another doubt; inactive = no such curve, though single readings can be large; an effect the other way counts as inactive or inconclusive.

SMILES	IL-1B inflam inh	HT1080 IDH1KD tx	ELG1 DNA repair	DT40 TDP1 CPT	DT40 TDP1 no CPT	HT1080NT lethal
CCn1c(=O)c2sccc2n2c(CCCC(=O)N3CCN(c4cc(C)ccc4C)CC3)nnc12	.	.	.	6.5µM	6.5µM	.
CCOc1ccc(Nc2c3c(nc4ncnn24)CC(C)CC3)cc1 (stereo unspecified)	-	-	-	?	?	-
CCC(CO)Oc1cc(NCc2cccc(OC)c2)c2ncn(C(C)C)c2c1 (stereo unspecified)	-	-	?	21µM	?	-
CCC(C)NC(=O)CSc1ccc(S(=O)(=O)N2CCN(Cc3ccccc3)CC2)cn1 (stereo unspecified)	-	-	?	?	29.1µM	-
CCOC(=O)CN1N=C(/C=C/c2ccc(C(C)C)cc2)CCC1=O	-56	-	?	?	?	-
N#C/C(=C\c1cn(Cc2ccc(F)cc2)c2ccccc12)C(=O)NCc1ccco1	-	?	?	18µM	?	?
Cc1nc(Cl)sc1C(=O)Nc1ccc(F)cc1	-	-	.	-	-	-
COc1ccc2c(c1)OC[C@H]1[C@H]2N2C(=O)[C@H](C)NC(=O)[C@@]2(C)[C@H]1c1ccccc1	-	-	-	-	-	-
CN(C)C1CCN(C(=O)c2cccc(OC3CCN(S(=O)(=O)N(C)C)CC3)c2)C1 (stereo unspecified)	-	-	-	-	-	-
OC[C@@H]1CN(Cc2ccc(-c3ccccc3)cc2)C[C@H](n2cnc3c(NC4CCC4)ncnc32)O1	-	16.4µM	.	4.11µM	4.11µM	13µM
CN1CCN(c2ccc(S(=O)(=O)N3CCCCC3)cc2NC(=O)Cc2ccc(Cl)cc2)CC1	-	-	-	?	23.1µM	-
COc1ccc(NC(=O)c2cc(C3CCCCN3S(=O)(=O)c3ccc(C#N)cc3)on2)c(C)c1 (stereo unspecified)	-	-	.	?	?	-
Nn1c(SCc2nc3ccccc3[nH]2)nnc1-c1ccccc1	-	-	?	-	-	-
CN1CCN(CC(O)(c2ccc(Cl)cc2)c2ccc(Cl)cc2)CC1	-85	21µM	-	?	21µM	18µM
Cc1ccc(C)c(N2CCN(C(=O)c3cc4sccc4n3C)CC2)c1	-	?	?	?	?	?
CCc1cc(C(=O)Nc2ncccc2O)sc1C	-	-	?	?	-	-
CCOC(=O)c1ccc(NC(=O)Cn2nnc(-c3ccccc3F)n2)cc1	-	-	-	?	?	-
CCc1nc2ccc(C(=O)NCCCN3CCCC3=O)cn2c1N(C)C(=O)C1CCCCC1	-	-	.	?	-	?
O=C1NC(Cc2ccc(O)cc2)c2nc3cc(F)ccc3c(=O)n2-c2cc3ccccc3cc21 (stereo unspecified)	?	18µM	.	?	7.3µM	15µM
CCOc1ccccc1NC(=O)CN1C(=O)C(=O)N(Cc2ccco2)C1=O	-	-	-	-	-	-
COc1ccc2c(c1)CC(C(=O)NCCCN1CCN(c3cccc(Cl)c3)CC1)CO2 (stereo unspecified)	.	.	.	18µM	18µM	.
O=C(C1CCC(Cn2c(=S)[nH]c3ccccc3c2=O)CC1)N1CCN(c2ccccn2)CC1 (stereo unspecified)	-	-	5.17µM	?	23.1µM	-
Cn1c(=O)c2c(nc(CN3CCC(C(N)=O)CC3)n2CCCc2ccccc2)n(C)c1=O	-	-	-	-	?	-
CCOC(=O)c1cccc(NC(=O)CSc2nc3ccccc3c(=O)n2CC)c1	-	-	-	-	-	-
CC1CC(C)CN(C(=O)c2ccc(-c3ccc([N+](=O)[O-])cc3)o2)C1 (stereo unspecified)	?	-	?	16.4µM	16.4µM	-
SMILES	IL-1B inflam inh	HT1080 IDH1KD tx	ELG1 DNA repair	DT40 TDP1 CPT	DT40 TDP1 no CPT	HT1080NT lethal
O=C(COC(=O)C1=COCCO1)NC1CCCCC1	-	-	?	?	-	-
O=S(=O)(NCCc1csc2nc(-c3ccc(F)cc3)nn12)c1ccc2c(c1)OCCO2	.	.	.	16µM	23µM	.
Fc1cccc(Cc2c(-c3ccccc3)nc3c4ccccc4ccn23)c1	-	-	.	?	16µM	-
COc1ccc2[nH]c(-c3ccc(C)cc3)cc(=O)c2c1	-	23.1µM	?	13µM	16.4µM	?
CCOC(=O)[C@]12CCCC=C1N(Cc1cccc3ccccc13)C(=O)[C@H](CC(=O)NCCc1ccccc1OC)C2	?	-	.	?	?	?
C[C@@H](NCCCn1ccc(NC(=O)OCc2ccccc2)nc1=O)c1cccc2ccccc12	?	-	.	?	16µM	-
c1ccc(-c2nnc3sc(-c4csc5c4CCCC5)nn23)cc1	-	-	?	21µM	?	-
CCN(CC)CCC(=O)N1c2ccccc2Sc2ccc(NC(=O)OC)cc21	-79	-	-	-	-	-
Cc1ccc(OCc2nnc(SCc3nc4ccccc4[nH]3)n2Cc2ccco2)cc1	-	-	9.2µM	14.6µM	18.4µM	-
C[C@H](CO)N1C[C@H](C)[C@@H](CN(C)Cc2ccccc2)Oc2c(NC(=O)Cc3ccccc3)cccc2C1=O	-	?	?	15µM	10µM	?
Nc1ccccc1SCc1ccccc1Cl	-	-	-	-	-	-
CCCCc1nc2sc3c(c2c(=O)[nH]1)CC(C)(C)OC3	-	-	.	-	-	-
COc1ccc(Oc2ncc3nc(CCc4ccccc4)c(=O)n(C)c3n2)cc1	.	.	.	-	-	.
COC(=O)COc1ccc(-c2nccc(-c3ccccn3)n2)cc1	-	-	?	-	-	-
Nc1cc(S(=O)(=O)Nc2ccc(Cl)cc2)ccc1N1CCOCC1	-	-	15µM	7.3µM	5.2µM	?
Cc1cc2c(cc1C)NC(=O)CC(c1ccccc1)=N2	-	-	.	?	?	-
CCOC(=O)C1=C(c2ccccc2)NC(SCC(=O)NC2CCCCC2)=C(C#N)C1c1ccco1 (stereo unspecified)	-54.6	-	18.4µM	-	-	-
Cc1ccc(S(=O)(=O)NC(CC(=O)O)c2ccccc2)cc1 (stereo unspecified)	-	-	-	-	-	-
CCOC(=O)Cn1c(CN(Cc2ccccc2)Cc2ccccc2)nc2c1c(=O)n(C)c(=O)n2C	-	-	?	20.6µM	?	-

Source: PubChem
